Data reported in PubChem BioAssay AID651789 (National Center for Advancing Translational Sciences (NCATS), 2012).
Records with an inconclusive call do not appear. Entries that show only a call come without a potency. Calls of active or inactive are those of the source. The call rests on the fitted dose curve; in most records, active means well fitted inhibition curve with a large enough effect; inconclusive means small, poorly fitted or top-dose-only effect; inactive means no such curve, though single readings can be large or run the other way.

Assay: Acumen qHTS Assay for Inhibitors of the mTORC1 Signaling Pathway in WT MEF Cells: Hit Validation; further: nearly all actives have a fitted effect of over 60% in size
Conditions: Acumen imaging; series mostly up to 37.3 µM
Method in brief: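 Read-out is immunofluorescent phospho-rpS6 (Ser235/236) normalised to PI-stained cell number, reported as % active cells using a 7.5 nM rapamycin threshold. Cells: WT or Tsc2-/-, p53-/- MEFs, compound-exposed 24 h at 37C; PI count also tracks viability.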
Potency means the concentration at half of the fitted maximal effect.

With `Cc1cccc(C2C=C(c3ccc(C)c(C)c3)Nc3nnnn32)c1` (stereo unspecified) as the compound, how does the Potency read?
The Potency was 1.47 µM (active).

For `CC(C)c1ccc(NS(=O)(=O)c2ccc3nc(-c4ccccc4)[nH]c3c2)cc1`, which Potency is on record?
Its Potency is “inactive”.

Which Potency does the source give for `CCC(C(=O)N1CCN(c2cccc(C)c2C)CC1)n1nc(C)c2sc3ccccc3c2c1=O` (stereo unspecified) here?
The Potency was “inactive”.

For `Cc1cccc(-n2cnc3cc(C(=O)NC4CCCCCC4)ccc32)c1`, which Potency is on record?
The Potency was 5.21 µM (active).

With `CCOc1ccc(NC(=O)c2sc3nc4c(cc3c2N)CCCCCC4)cc1` as the compound, how does the Potency read?
The Potency was “inactive”.

With `CCN1C(=O)c2ccccc2Sc2ccc(NC(=O)Cc3ccc(OC)cc3)cc21` as the compound, how does the Potency read?
Its Potency is “inactive”.

With `CCc1nnc(NC(=O)c2nc(S(=O)(=O)Cc3cccc(C)c3)ncc2Cl)s1` as the compound, how does the Potency read?
The Potency was 5.21 µM (active).

For `Nc1nnc(SCC(=O)Nc2cccc(F)c2)s1`, which Potency is on record?
Its Potency is “inactive”.

For `CCS(=O)(=O)c1ccccc1C(=O)N(Cc1cccnc1)c1nc2cc(C)c(C)cc2s1`, which Potency is on record?
Its Potency is “inactive”.

Which Potency does the source give for `CCc1ccc(CN(Cc2ccco2)C(=O)c2cc(-c3ccc(C)c(F)c3)on2)cc1` here?
The Potency was “inactive”.

For `COc1ccc(N2CCN(C(=O)C(C)n3nc(C)c4sc5ccccc5c4c3=O)CC2)cc1` (stereo unspecified), which Potency is on record?
The Potency was “inactive”.

For `CCCc1oc2ccc(NS(=O)(=O)c3ccc(OC)cc3)cc2c1C(=O)OCC`, which Potency is on record?
The Potency was 0.585 µM (active).

Which Potency does the source give for `CCCCS(=O)(=O)c1oc(-c2cccs2)nc1S(=O)(=O)c1ccccc1` here?
The Potency was 1.31 µM (active).

For `CCOc1ccc(S(=O)(=O)N(C(=O)c2ccncc2)c2ccc3oc(C)c(C(=O)OC)c3c2)cc1`, which Potency is on record?
Its Potency is 14.7 µM (active).

For `COc1cc(NC(=O)CSc2ccc(-c3ccccn3)nn2)cc(OC)c1`, which Potency is on record?
The Potency was “inactive”.

With `CCS(=O)(=O)c1oc(-c2ccc(F)cc2)nc1S(=O)(=O)c1ccc(Br)cc1` as the compound, how does the Potency read?
Its Potency is 4.65 µM (active).
